The campaign covered roughly 310,000 compounds. About 1,000 (0.32%) were called active. No rule for the calls is given here. The list is a sample of the results. Potency and affinity values are given separately.

A short description of the assay: Inhibition of PhoP regulon, Salmonella typhi GFP reporter cells, confirmation, 4 h (AID 1850).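 Also: 0% = induced wells with vehicle and 100% = uninduced wells.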 Particulars: Salmonella Typhi PhoP-promoter GFP reporter, fluorescence, at 50 µM, hits give high values.
Turning to `CCOC(=O)c1ccc(NC(=S)NCc2ccccc2)cc1`, the inhibition (commonly the relative decrease from the control value, in per cent) was 4.39% (inactive).

Consider `Cc1ccc(S(=O)(=O)N2CCN(S(=O)(=O)c3cccs3)CC2)cc1`, for which the inhibition was -0.13% (inactive).

Take `CCOc1ccc(NC(=O)CSc2nnc(-c3ccncc3)n2CC2CCCO2)cc1` (centres undefined): the inhibition was -0.03% (inactive).

For `CCNC(=O)NCCNC(=O)c1cc(OCC(F)(F)F)ccc1OCC(F)(F)F`, the inhibition was 1.77% (inactive).

With `O=C(c1ccc(-n2cncn2)c([N+](=O)[O-])c1)N1CCN(S(=O)(=O)c2ccc(F)c(F)c2)CC1`, the inhibition is 9.27% (inactive).

In the case of `CCCOc1ccc(C(=O)NNC(=S)NC(=O)c2ccccc2)cc1`, the inhibition is 2.22% (inactive).

Regarding `COc1ccc(C(=O)NNC(=S)NC(=O)c2ccco2)cc1`, the inhibition was 5.07% (inactive).

For the compound `Cc1ccc(C(=O)NNC(=S)NC(=O)c2ccco2)cc1`, the inhibition is -11.8% (inactive).

On to `CCC(=O)NC(=S)NNC(=O)c1ccc(OC)cc1`, for which the inhibition was 18.2% (inactive).

For `O=C(NNC(=S)NC(=O)c1ccc(Br)cc1)c1ccc([N+](=O)[O-])cc1`, the inhibition is 0.22% (inactive).

Consider `C=C(C)CNC(=S)NNC(=O)c1ccc(Br)cc1`, for which the inhibition is -8.67% (inactive).

On to `CCCOc1ccc(C(=O)NNC(=S)NC(=O)c2cccs2)cc1`, for which the inhibition is 19.7% (inactive).

Consider `CCCCC(=O)NC(=S)NNC(=O)c1ccc(OC)cc1`, for which the inhibition was -8.34% (inactive).

Regarding `O=C(Nc1nc(-c2ccccc2Cl)cs1)c1cccnc1`, the inhibition was 3.73% (inactive).

As to `CC(C)(C)c1cc(OC(=O)c2ccccc2F)ccc1O`, the inhibition was -1% (inactive).

As for `CC(=O)NC(=S)Nc1cc(C(F)(F)F)ccc1N1CCOCC1`, the inhibition is -8.24% (inactive).

In the case of `CCC1(C)SC(NC(C)=O)=NN1C(C)=O` (centres undefined), the inhibition was -7.92% (inactive).

With `Cc1cc(=O)[nH]c(N/N=C/c2cccc(Br)c2)n1`, the inhibition was 5.33% (inactive).

Turning to `Cc1onc(-c2ccccc2)c1C(=O)OCC(=O)N(CC(C)C)c1c(N)n(Cc2ccccc2)c(=O)[nH]c1=O`, the inhibition is 0.02% (inactive).

On to `Cc1ccsc1C1CC(=O)Nc2ccccc2S1` (centres undefined), for which the inhibition is 3.75% (inactive).

Regarding `CCN(CC(=O)NCc1ccc(Cl)cc1)C(=O)CCc1ccccc1`, the inhibition was 8.65% (inactive).

With `c1ccc(CN2CCN(C(c3ccccc3)c3nnnn3Cc3ccccc3)CC2)cc1` (centres undefined), the inhibition is -8.11% (inactive).

In the case of `COc1cc(N)c(Cl)cc1C(=O)OCC(=O)N1CCCC1`, the inhibition is -3.7% (inactive).

For `CCC(=O)NC(=S)NNC(=O)c1ccc(O)cc1`, the inhibition was -2.12% (inactive).

For `C=CCNC(=S)NNC(=O)c1ccc(OCCC)cc1`, the inhibition was 0.33% (inactive).

`CSc1ncccc1C(=O)N1CCCC(C(=O)c2ccc3ccccc3c2)C1` (centres undefined): the inhibition was 0.25% (inactive).

In the case of `Cc1cc(C(C)(C)C)ccc1OCCOCCN1CCCC1`, the inhibition was -9.74% (inactive).

For `C[N+](C)(CCOc1ccccc1)Cc1ccccc1` (tested in a mixture with another compound), the inhibition was -4.3% (inactive).

For `Cc1cc(C(C)(C)C)ccc1OCCN(C)C`, the inhibition was -2.78% (inactive).

For `CC(C)(C)c1ccc(OCCNCc2ccccc2)cc1`, the inhibition was 3.96% (inactive).

For `N/C(=N/[N+](=O)[O-])N1CCN(C(=O)c2ccc(Cl)cc2)CC1`, the inhibition was 9.05% (inactive).

For `O=C(NC1CCS(=O)(=O)C1)c1ccc(-c2ccc(Br)cc2)o1` (centres undefined), the inhibition is -6.5% (inactive).

Turning to `O=C(NCCc1ccccc1Cl)c1ccc2nc3ccccc3c(=O)n2c1`, the inhibition was -1.95% (inactive).

Consider `CCOC(=O)COc1cc([N+](=O)[O-])cc2cccnc12`, for which the inhibition is 1.87% (inactive).

Take `O=[N+]([O-])c1ccc(Sc2cccc3cccnc23)cc1`: the inhibition was -0.7% (inactive).

Turning to `NC(N)=NC(=S)Nc1ccc(Cl)cc1`, the inhibition was 18.1% (inactive).

In the case of `CC(C)N=C(N)N=C(N)Nc1ccc(Cl)cc1`, the inhibition is 28.9% (inactive).

In the case of `COc1ccc(C(=O)N/C(=C\c2ccco2)C(=O)NC2CCS(=O)(=O)C2)cc1` (centres undefined), the inhibition is -6.19% (inactive).

On to `O=C(Nc1nnc(-c2cccs2)o1)c1ccco1`, for which the inhibition was 9.01% (inactive).

For `CN(C)S(=O)(=O)c1ccc(C(=O)Nc2nnc(-c3cccs3)o2)cc1`, the inhibition is -4% (inactive).

Regarding `O=C(Nc1nnc(-c2cccs2)s1)c1cccc(F)c1`, the inhibition was -2.5% (inactive).

With `COc1cccc(C(=O)Nc2nnc(-c3cccs3)o2)c1`, the inhibition was 17.3% (inactive).

On to `N#Cc1ccc(C(=O)Nc2nnc(-c3cccs3)o2)cc1`, for which the inhibition is 21.1% (inactive).

As to `O=C(Nc1nnc(C2=COCCO2)o1)c1cccc(C(F)(F)F)c1`, the inhibition was -4.95% (inactive).

With `Cc1cc(C(=O)COC(=O)c2nc3nccc(C)n3n2)c(C)n1CC1CCCO1` (centres undefined), the inhibition is -1.82% (inactive).

As for `COCCn1c(CCC(=O)O)ccc1-c1cccs1`, the inhibition was 3.14% (inactive).

On to `O=C(O)c1ccccc1-n1c(-c2ccccc2)cc2c1CCCC2=O`, for which the inhibition is -1.82% (inactive).

In the case of `CC(C)CC1Nc2ccc(C(=O)NCc3ccc4c(c3)OCO4)cc2NC1=O` (centres undefined), the inhibition is 1.92% (inactive).

`Cc1nccn1Cc1ccccc1`: the inhibition was 9.82% (inactive).

As for `COc1ccc(Cl)cc1NC(=S)NCCc1ccc(S(N)(=O)=O)cc1`, the inhibition is 1.57% (inactive).

With `CN(Cc1ccccc1)C(=O)c1cccnc1`, the inhibition is -2.03% (inactive).

As to `CCOC(=O)c1ccc(NC(=O)c2cn(-c3ccccc3)nc2-c2ccncc2)cc1`, the inhibition is 3.68% (inactive).

In the case of `CN(C)[C@@H]1C(=O)C(C(N)=O)=C(O)[C@@]2(O)C(=O)C3=C(O)c4c(O)cccc4[C@@](C)(O)[C@H]3C[C@@H]12`, the inhibition is -2.82% (inactive).

In the case of `CN(C)[C@@H]1C(=O)C(C(N)=O)=C(O)[C@@]2(O)C(=O)C3=C(O)c4c(O)cccc4[C@@](C)(O)[C@H]3[C@H](O)[C@@H]12`, the inhibition was 5.02% (inactive).

In the case of `CN(C)[C@@H]1C(=O)C(C(=O)NCN2CCCC2)=C(O)[C@@]2(O)C(=O)C3=C(O)c4c(O)cccc4[C@@](C)(O)C3CC12` (some centres undefined), the inhibition is -8.43% (inactive).

Take `CN(C)[C@@H]1C(=O)C(C(N)=O)=C(O)[C@@]2(O)C(=O)C3=C(O)c4c(O)ccc(Cl)c4[C@@](C)(O)[C@H]3C[C@@H]12`: the inhibition is 4.13% (inactive).

`COC(=O)C1=C(C)N(Cc2ccco2)C(=O)N[C@H]1c1ccccc1`: the inhibition is -5.63% (inactive).

With `Cc1cccc(OCc2nnc(SCC(=O)c3ccccc3)o2)c1`, the inhibition was 5.39% (inactive).

As for `O=C(c1ccc(-n2cncn2)c([N+](=O)[O-])c1)N1CCN(S(=O)(=O)c2c(F)cccc2F)CC1`, the inhibition is -3.76% (inactive).

Values taken from PubChem BioAssay AID1850 (Southern Research Specialized Biocontainment Screening …, 2009).
